Source: PubChem
The entries come from a sample that favours hits as a whole.
BL2 CD40 inh = inhibitors of CD40-induced NF-kB signaling, primary screen, BL2 cells, luciferase reporter, single point. CD40L-induced, 4 h. inhibition, % at 10 µM. 83,000 compounds, 0.94% hits;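 active means mean inhibition of at least 50% with a set share of replicates also reaching that level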;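 further: 0% = neutral control wells and 100% = IKK inhibitor VII at 50 µM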
* hit, by the source's call; i = inactive; [ ] = remark or other dose.

SMILES	BL2 CD40 inh
N#C[C@@H]1[C@H](c2ccc(C#Cc3ccccc3F)cc2)[C@H](CO)N1C(=O)C1CCCC1	1
CCOC(=O)C1CN(C(=O)OCC)CC1=NNC(N)=O (centres undefined)	5
C[C@@H]1CCCCO[C@H](CN(C)Cc2ccc(C(F)(F)F)cc2)[C@H](C)CN([C@@H](C)CO)C(=O)c2cc(NC(=O)Nc3cccc4ccccc34)ccc2O1	15[25 µM]
Cc1cc(C)c(C)c(S(=O)(=O)N2CCN(C(=S)NCC3CCCO3)CC2)c1C (centres undefined)	8
O=C(C[C@H]1C=C[C@@H](NC(=O)c2cnccn2)[C@@H](CO)O1)NCc1ccccc1F	-10[25 µM]
O=C(CCc1nnc(CCc2c[nH]c3ccccc23)o1)NC1CCC1	-78
Nc1c(S(=O)(=O)c2ccccc2)c2nc3ccccc3nc2n1CCN1CCOCC1	10
O=C(Nc1ccc(C(F)(F)F)cc1)Nc1ccc2c(c1)[C@H]1C[C@@H](CC(=O)N3CCc4ccccc4C3)O[C@H](CO)[C@H]1O2	50*[25 µM]
CC(C)NC(=O)C1CCCN(S(C)(=O)=O)C1 (centres undefined)	13
COc1ccc(S(=O)(=O)Nc2ccc3c(c2)C(=O)N([C@@H](C)CO)C[C@H](C)[C@@H](CN(C)Cc2ccc(C(F)(F)F)cc2)OCCCC[C@H](C)O3)cc1	15[25 µM]
C[C@@H]1CN([C@H](C)CO)C(=O)c2c(c3ccccc3n2C)-c2ccccc2CO[C@@H]1CN(C)S(=O)(=O)c1ccc(C(F)(F)F)cc1	17
COc1ccc(-c2onc(C)c2-c2ccc(C(=O)OC(C)C)o2)c(O)c1	34*
Nc1ccc2c(c1)C(=O)c1cc(N)c(Cl)cc1-2	-9
COc1ccc(S(=O)(=O)N(C)C[C@@H]2OCCCC[C@H](C)Oc3ccc(NC(=O)Nc4ccc(F)cc4)cc3C(=O)N([C@H](C)CO)C[C@H]2C)cc1	-4
O=C(Nc1cccc(-c2nc3ccccc3s2)c1)c1ccc2c(c1)OCO2	-37
CCOC(=O)c1c(SCCN2CCCCC2)n(-c2ccccc2)c(=S)n(-c2ccccc2)c1=O	95*
O=C(CCS(=O)(=O)c1ccccc1)N(CCCN1CCOCC1)c1nc2ccc(F)cc2s1	72*
C[C@@H]1CCCCO[C@@H](CN(C)Cc2ccc(C(F)(F)F)cc2)[C@@H](C)CN([C@H](C)CO)C(=O)c2cc(NC(=O)Nc3cccc4ccccc34)ccc2O1	16[25 µM]
Cc1nc(C)c(C(=O)Nc2ncc([N+](=O)[O-])s2)o1	69*
CC(=O)c1ccc(N2CCN(C(=O)Cc3cccs3)CC2)cc1	-18
CCOc1ncccc1C(=O)OC(C)C(=O)Nc1ccc(Cl)cn1 (centres undefined)	68*
COc1ccc2c3c([nH]c2c1)[C@H](CO)N(C(=O)Nc1ccc(F)cc1)CC31CCN(C(=O)c2ccccc2F)CC1	60*[25 µM]
Cc1cc(-c2nnc3n2N=C(c2ccc(-c4ccccc4)cc2)CS3)n[nH]1	19
COc1ccc(S(=O)(=O)N(C)C[C@H]2OCc3ccccc3-c3c(n(C)c4ccccc34)C(=O)N([C@@H](C)CO)C[C@H]2C)cc1	-8
C[C@@H]1CN([C@@H](C)CO)C(=O)c2cc(NC(=O)Cc3ccccc3)ccc2O[C@H]1CN(C)Cc1ccc(Oc2ccccc2)cc1	3
SMILES	BL2 CD40 inh
COc1ccc2c(c1)CCc1c(C(=O)NCc3ccc(F)cc3)noc1-2	3
C[C@@H]1CCCCO[C@@H](CN(C)CC2CCCCC2)[C@@H](C)CN([C@@H](C)CO)C(=O)c2cc(NS(C)(=O)=O)ccc2O1	-4[25 µM]
c1ccc(-c2nc(N3CCCCCC3)c3ccccc3n2)nc1	53*
O=C1c2ccccc2C(O)(c2ccccc2)N1CCc1ccccc1 (centres undefined)	24
CN(C)C(=O)c1cccc(-c2ccc(C3[C@@H]4CN(C(=O)Nc5ccccc5F)C[C@H]3N4)cc2)c1 (some centres undefined)	13[25 µM]
Cc1noc(C)c1S(=O)(=O)N(C)C[C@H]1OCc2ccccc2-c2c(n(C)c3ccccc23)C(=O)N([C@@H](C)CO)C[C@H]1C	65*[25 µM]
O=C(Cn1cnnn1)NCCc1ccc(Cl)cc1Cl	8
Cc1ccnc(NC(=O)c2cc3ccccc3o2)c1	88*
c1ccc2nc(-c3nc4ccccc4[nH]3)ccc2c1	78*
N#C[C@H]1[C@@H](c2ccc(-c3cccc(F)c3)cc2)[C@H](CO)N1C(=O)NC1CCCC1	-3[25 µM]
CCC1=C(CC2NCCc3ccccc32)CC2c3cc(OC)c(OC)cc3CCN2C1 (centres undefined)	55*
O=C(O)c1ccc([N+](=O)[O-])cc1	6
O=C(N1CCCCCC1)N1CCN(S(=O)(=O)N2CCOCC2)CC1	7
C[C@H]1CN([C@@H](C)CO)C(=O)c2c(c3ccccc3n2C)-c2ccccc2CO[C@@H]1CN(C)C(=O)c1cc(Cl)cc(Cl)c1	40[25 µM]
NNC(=O)c1cccc(COc2cccc(Br)c2)c1	-57
COc1ccc(CN2C(=O)c3ccccc3C2=O)cc1C(=O)N(C)CC(=O)Nc1ccc(C)cc1	-1
COCC(C)n1c(C)cc(C(=O)COc2ccc(N(C)S(=O)(=O)c3ccc(NC(C)=O)cc3)cc2)c1C (centres undefined)	-7
Cc1sc2ncnc(SCc3ccco3)c2c1C	4
O=C(CC1CC1)N1CC(=O)N2[C@H](CO)[C@@H](c3ccc(C#Cc4cccc(F)c4)cc3)[C@@H]2C1	11[25 µM]
CC(C)(C)N1CC(c2nc3ccccc3n2Cc2ccccc2)CC1=O (centres undefined)	14
Cc1cccc(NCC(=O)N/N=C\c2c[nH]c3ccccc23)c1	6
COc1ccc(-c2ccc3c(c2)[C@@H]2[C@@H](CCN2C(=O)C2CC2)[C@@H](CO)N3C)cc1	-18
C[C@@H]1CN([C@H](C)CO)C(=O)CCCn2cc(nn2)CO[C@@H]1CN(C)C(=O)Nc1ccc2c(c1)OCCO2	-49
CC(=O)Nc1ccc(SC(Sc2ccc(NC(C)=O)cc2)c2ccccc2)cc1	-11
c1cncc(-c2nc(NCCCN3CCOCC3)c3c4c(sc3n2)CCC4)c1	17
SMILES	BL2 CD40 inh
COc1ccc(-n2c(C)c3c(C)nnc(C)c3c2C)cc1OC	-5
c1ccc2c(c1)oc1c(Nc3ccc4c(c3)OCCO4)ncnc12	-70
C[C@H]1CN(C)C(=O)c2cccnc2O[C@H]1CN(C)C	16
Cc1noc(C)c1S(=O)(=O)N(C)C[C@@H]1OCCCC[C@H](C)Oc2ccc(NS(=O)(=O)c3cn(C)cn3)cc2C(=O)N([C@@H](C)CO)C[C@H]1C	-15[25 µM]
O=C(Nc1ccc(F)cc1)N1CCCCN2[C@H](CO)[C@@H](c3ccc(C#Cc4ccccc4)cc3)[C@H]2C1	4
COc1ccc(N=C2NN=C(c3ccc4c(c3)OCCO4)CS2)cc1	-11
N#C[C@H]1[C@@H](c2ccc(C#Cc3ccc(F)cc3)cc2)[C@H](CO)N1C(=O)C1CCC1	6[25 µM]
C/C(=N\OC(=O)Nc1ccccc1)c1cnn(-c2cc(C(F)(F)F)cc(C)n2)c1C	2
C/C=C/c1ccc([C@@H]2[C@@H](CO)N3CCCCN(S(=O)(=O)c4ccc(OC)cc4)C[C@H]23)cc1	30[25 µM]
O=C(C[C@@H]1C[C@@H]2c3cc(NC(=O)c4cccnc4)ccc3O[C@@H]2[C@@H](CO)O1)NCc1cc(F)ccc1F	-10[25 µM]
Cn1ncc2c(Sc3ccc(Cl)cc3)ncnc21	-84
Cn1cc(/C=C/C(=O)c2ccccc2)c2ccccc21	33*
CN(Cc1ccc(F)cc1)C(=O)c1cc(S(=O)(=O)N2CCCCC2)ccc1N1CCOCC1	0
CCCc1c(C(=O)OCC)[nH]c2c1C(=O)CCC2	5
COc1cc(C(=O)OCCCN(C)C)cc(OC)c1OC	0
CC(=O)c1ccc(NC(=O)C2CCCN(c3ncnc4c3nc3n4CCCCC3)C2)cc1 (centres undefined)	3
O=C(Cc1n[nH]c(=O)c2ccccc12)N1CCN(c2ccc(F)cc2)CC1	-2
C[C@@H]1CCCCO[C@H](CN(C)CC2CCCCC2)[C@H](C)CN([C@@H](C)CO)C(=O)c2cc(NC(=O)Nc3ccc(C(F)(F)F)cc3)ccc2O1	55*[25 µM]
O=C(NC1CCCCC1)[C@@H]1N[C@@H]2c3ccc(-c4cccc(F)c4)c(=O)n3C[C@@H]2[C@H]1CO	-3[25 µM]
COC(=O)/C(C#N)=C/c1c[nH]c2ccccc12	-47
Cc1[nH]c2ccccc2c1C(c1ccncc1)N1CCC(C)CC1 (centres undefined)	16
Cc1ccccc1-c1ccc([C@H]2[C@@H](CO)N3C(=O)CN(C(=O)Nc4cccc(F)c4)C[C@@H]23)cc1	19[25 µM]
CC(C)C(=O)NC(c1ccc([N+](=O)[O-])cc1)c1c(O)ccc2ccccc12 (centres undefined)	11
C[C@@H]1CN([C@H](C)CO)C(=O)c2c(c3ccccc3n2C)-c2ccccc2CO[C@@H]1CN(C)C(=O)c1cc(Cl)cc(Cl)c1	60*[25 µM]
O=C(COc1ccccc1)c1ccccc1	-9
C[n+]1c(-c2ccccc2)cc2c(=Cc3ccccc3)c3ccccc3n21	93*
Cc1cc(C)nc(Nc2nc(C)c3cc4c(cc3n2)OCO4)n1	-12
